From PubChem BioAssay AID1006 (Sanford-Burnham Center for Chemical Genomics, 2008) come the findings set out here.

Molecules are shown by their SMILES. In all, about 200,000 compounds went through this assay and about 3,000 (1.5%) were called active. The entries come from a sample that favours actives as a whole. A number with no mark means an inactive call.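 Rule for the calls: active = inhibition above about 50% when tested at 10 µM (limit read from the data); inactive = the rest.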

Chain of Luciferin 4-monooxygenase (Photinus pyralis) (P08659 whole entry, looked up): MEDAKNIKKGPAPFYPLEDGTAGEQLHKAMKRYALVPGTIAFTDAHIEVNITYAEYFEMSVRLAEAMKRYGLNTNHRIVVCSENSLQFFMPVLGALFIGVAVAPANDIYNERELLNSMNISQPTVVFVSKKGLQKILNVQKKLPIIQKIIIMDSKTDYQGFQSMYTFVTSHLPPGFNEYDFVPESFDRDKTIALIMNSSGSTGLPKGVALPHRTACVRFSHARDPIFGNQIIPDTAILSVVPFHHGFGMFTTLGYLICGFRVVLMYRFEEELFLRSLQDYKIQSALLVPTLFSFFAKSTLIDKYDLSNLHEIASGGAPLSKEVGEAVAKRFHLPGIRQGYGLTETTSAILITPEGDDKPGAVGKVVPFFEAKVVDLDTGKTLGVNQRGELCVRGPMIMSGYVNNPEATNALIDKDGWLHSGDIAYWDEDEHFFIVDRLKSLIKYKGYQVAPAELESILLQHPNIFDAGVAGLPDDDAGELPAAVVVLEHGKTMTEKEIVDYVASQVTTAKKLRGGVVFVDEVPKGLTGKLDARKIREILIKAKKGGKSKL

The test concerns the target Luciferin 4-monooxygenase (Photinus pyralis) (UniProt P08659). Briefly: inhibition of purified FLuc reporter enzyme – biochemical, luminescence, ATPLite, artefact control for luciferase-based inhibitor screens, primary screen (AID 1006). The conditions noted are these: ATPLite firefly luciferase biochemical luminescence, 10 min; at 10 µM; hits give high values. A general note: In ATP-based viability assays light output follows the ATP content of the culture.
One may read the inhibition as the relative decrease from the control value, in per cent. Consider `C/C(=C\C(=O)c1ccc(Br)cc1)N1CCCCC1`, for which the inhibition was 3.9%.
On to `COc1ccc(-n2c(=S)[nH]c3sc4c(c3c2=O)CCc2ccccc2-4)cc1`, for which the inhibition is 4.5%.
Under `COc1ccc(-n2ncc3c(N4CCCc5ccccc54)ncnc32)cc1` stands 54.9% (active).
Consider `CC(=O)Nc1ccc(S(=O)(=O)NC2(C(F)(F)F)C(=O)NC(C)=C2C#N)cc1` (centres undefined), for which the inhibition was -5.9%.
The same measure for `c1cc(-c2nn[nH]n2)ccc1CN1CCCCC1`: -3.9%; for `COc1ccc(-n2ncc3c(N4CCc5ccccc54)ncnc32)cc1`: 41.9%.
Under `C/C(=N\Nc1ncc(Cl)cc1Cl)c1cccs1` stands 57.2% (active); under `COC(=O)c1ccc(/C=N/OCC(=O)Nc2cc(F)ccc2F)cc1`, 0%; under `CCN(CC)CCNC(=O)c1ccc(NC(=O)c2c(F)cccc2Cl)cc1`, -2%.
The same measure for `COc1cccc(/C=C/C(=O)Nc2ccc3c(c2)OCCO3)c1`: 86.5% (active); for `COc1nc(-c2ccc(Cl)cc2)ccc1-c1noc(-c2cccs2)n1`: -3.8%; for `CCC(C)(C)C1CCC(=NNC(=O)c2ccc(Br)o2)CC1` (centres undefined): -7.3%.
As for `O=C(N/N=C/C=C/c1ccco1)c1cccs1`, the inhibition was 12.4%.
Regarding `Cc1cc(/C=C2\SC(=Nc3ccc(N4CCOCC4)cc3)N(C)C2=O)c(C)n1-c1cccnc1`, the inhibition is -0.4%.
For `N=c1c2c(-c3ccccc3)c(-c3ccccc3)n(Cc3ccccc3)c2ncn1CCCO`, the inhibition was -2.7%.
The same measure for `O=C(Oc1ccccc1)c1ccc2nccnc2c1`: 13.3%; for `NS(=O)(=O)c1ccc(N2C(=O)C3C4CC(C(Br)C4Br)C3C2=O)cc1` (centres undefined): -4.1%; for `O=C1NC(c2ccccc2)CCC1(Cl)Cl` (centres undefined): -1.3%.
With `CC(=O)Nc1ccc(NC(=O)CSc2nnc(COc3ccccc3C)n2CC2CCCO2)cc1` (centres undefined), the inhibition is -2.3%.
Turning to `Cc1cc(C)c2nc(NC(=O)c3ccc4c(c3)OCO4)sc2c1`, the inhibition is -1.6%.
The same measure for `CCCN(CC(=O)Nc1ccc(OC)c(OC)c1)CC(=O)Nc1ccc(F)c(F)c1F`: 8.5%; for `O=C(c1cc(Cl)cc(Cl)c1)N1CCC(=O)N(C(COCc2ccccc2)Cc2ccccc2)CC1` (centres undefined): -9.5%; for `O=C1/C(=C/c2cccs2)CCc2ccccc21`: 76% (active).
The same measure for `COc1ccc(F)c(-c2nc(CN3CCC(c4ccccc4)CC3)c(C)o2)c1`: 0.5%; for `Nc1ncc(-c2cc3ccccc3oc2=O)s1`: 32.1%.
Consider `CCOC(=O)CSc1nnc(-c2ccncc2)o1`, for which the inhibition was 0.6%.
The same measure for `CCOc1ccc(N2C(=O)CN(c3cccc4ccccc34)C2=S)cc1`: -3.3%; for `O=C(C1=C[C@H](C2CC2)C[C@H](OCc2ccc(CO)cc2)O1)N1CCN(Cc2ccccc2)CC1`: -13.1%; for `Cc1ccc(-c2cn3cc(C)ccc3n2)cc1`: 95.9% (active).
The same measure for `O=C1OC(c2ccc(Cl)cc2)=N/C1=C\c1cccnc1`: -3.3%.
For `O=C(O)Cc1sc(-c2ccc(C(=O)O)cc2)nc1-c1ccccc1`, the inhibition is -4.9%.
With `COc1cccc(OC)c1C(=O)NC(=S)NCc1ccco1`, the inhibition was -2.1%.
Regarding `Cc1ccc2nc(-c3ccccc3)cc(C(=O)O)c2c1`, the inhibition was 15.5%.
Under `c1ccc(Nc2nc(N3CCOCC3)c3ccccc3n2)cc1` stands 2%; under `Cc1cccc(-n2ncc3c(N4CCc5ccccc54)ncnc32)c1`, 17.1%.
Under `CN1CCN(c2ccc(NC(=O)c3ccc4c(c3)OCCO4)cc2Cl)CC1` stands 51.8% (active); under `Cc1cc(/C=N/NC(=O)c2cccnc2)c(C)n1CC(C)C`, 63.5% (active).
Regarding `O=C(Nc1ccn(Cc2ccccc2)n1)c1cccc(F)c1`, the inhibition was 64.2% (active).
Under `COc1ccc(-c2nc3cc([N+](=O)[O-])ccc3o2)cc1OC` stands 2.5%; under `Cc1cc(C)nc(/N=C2\NC(=O)CC(C(=O)O)N2c2ccc(Cl)cc2Cl)n1` (centres undefined), -5.6%; under `O=C(NCC1CCCO1)C1CCN(C2CCN(C(=O)C3CCCCC3)CC2)CC1` (centres undefined), -6.8%.
Regarding `CCc1c(C)sc(NC(=O)/C=C/c2ccc3c(c2)OCO3)c1C(=O)OC`, the inhibition is 5%.
Under `Cc1cccc(NC(=O)CN2C(=O)c3ccccc3C2=O)c1C` stands -4%; under `CC(=O)Nc1ccc(OCCC[n+]2cccc(C(=O)[O-])c2)cc1`, -2.9%.
Under `O=C1CC(c2ccccc2)=NN1c1ccc([N+](=O)[O-])cc1` stands -2.5%; under `c1csc(-c2nc(-c3ccncc3)no2)c1`, 17.7%.
Under `COc1ccc(C(=O)NCC(=O)N/N=C/c2ccc([N+](=O)[O-])s2)cc1OC` stands 2.8%; under `CC(C)=CCN1CCN(Cc2ccc(Oc3ncccn3)cc2)CC1CCO` (centres undefined), -0.1%.
`Cc1ccc(OC(=O)c2cc3ccccc3o2)cc1`: the inhibition was 73.3% (active).
The same measure for `COC(=O)C1=C(C)N(C)C(=O)NC1c1ccc([N+](=O)[O-])o1` (centres undefined): -8%.
Under `CCc1nnc(NC(=O)[C@@H](NC(=O)c2cccc(C)c2)C(C)C)s1` stands -3.8%; under `CC(C)NC(=S)NN=C1CCCCCCCCCCC1`, -6.7%.
Under `COc1ccc(NC(=O)Nc2ccc3nc(C)c(C)nc3c2)cc1` stands -4.8%; under `Cc1cc(NC(=O)CSc2nc3ccccc3n2CC(C)C)no1`, -5.3%.
`CCOC(=O)c1sc(NC(=O)CSc2n[nH]c(CC)n2)nc1C`: the inhibition is -4.3%.
Under `NC(=O)C1CCN(C(=O)COc2cccc3cccnc23)CC1` stands -10%; under `Cc1ccc(Cc2nc(-c3cccc(C)c3)no2)cc1`, 2.3%.
Under `Nc1nnc(SCC(=O)OCc2ccc(Cl)c(Cl)c2)s1` stands -3.7%; under `CC(=O)n1c(C=Nc2ccccc2)c(O)c2ccccc21`, 61.6% (active); under `CCCCNC(=O)N1CCN(S(C)(=O)=O)CC1`, -1.2%.
Under `O=C(Nc1ccn(Cc2ccccc2)n1)c1n[nH]c([N+](=O)[O-])c1Cl` stands 83% (active).
For the molecule `COc1ccc(-c2cc(C(=O)n3cnc4ccccc43)c3ccccc3n2)cc1`, the inhibition was 36.7%.
The same measure for `C=CCn1c(C)cc(C(=O)CN2C(=O)c3ccccc3C2=O)c1C`: 57.4% (active); for `CCCCOc1ccc(N(CC(=O)NC(C)C)C(=O)CCC(=O)Nc2ccccn2)cc1`: -9.9%.
